Assay outcomes: PubChem BioAssay, National Center for Advancing Translational Sciences (NCATS)
A selection: hits, their analogues and other compounds. The true share with any hit is near 3.5%.
Tb PYK inh = T. brucei pyruvate kinase inhibition. Q57TT1. TbPYK enzyme, Kinase-Glo Plus ATP luminescence, 45 min. Potency, µM (titrated, usually from 76.8 µM), most hits filed as inhibitors. 410,000 tested, 0.12% active. AID 624173; also: nearly all actives have a fitted effect of over 50% in size
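In this concentration-response screen, enzyme-free wells defined baseline while DMSO plates tracked drift. Each reaction combined TbPYK, substrate, compound and 130 uM ADP for 45 min at room temperature. Kinase-Glo Plus luminescence gave the signal.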
FBPA Giardia inh = blocks Giardia fructose-bisphosphate aldolase activity | A8B2U2 | purified Giardia FBPA | Potency, µM (series often up to 59.6 µM), hits mostly inhibitors | 290,000 tested, 0.71% active | AID 2451; also: nearly all actives have a fitted effect of over 55% in size
Target sequence (A8B2U2 whole entry, looked up): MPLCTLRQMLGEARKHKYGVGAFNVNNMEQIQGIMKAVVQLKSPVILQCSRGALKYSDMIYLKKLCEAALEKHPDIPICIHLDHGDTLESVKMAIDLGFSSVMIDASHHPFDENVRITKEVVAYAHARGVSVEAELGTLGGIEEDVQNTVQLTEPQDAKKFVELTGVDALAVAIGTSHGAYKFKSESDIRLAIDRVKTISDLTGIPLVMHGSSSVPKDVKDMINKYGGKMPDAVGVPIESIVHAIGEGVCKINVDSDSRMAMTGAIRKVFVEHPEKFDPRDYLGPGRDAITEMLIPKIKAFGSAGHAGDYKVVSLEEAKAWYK
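40 nM FBPA preincubated 10 min at RT with compound (up to 57.5 uM final), then substrate plus GAPDH/TPI/NAD/arsenate coupling and diaphorase/resazurin added. Fluorescence read after 20 min at RT, 525/598 nm.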
NS1 inh = blocks influenza NS1 protein function; 270,000 tested, 0.4% active; Potency, µM (highest dose often 46.1 µM); calls by dose curve; also: actives are rising curves; nearly all actives have a fitted effect of over 50% in size
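Read-out: OD600 growth recovery of NS1-expressing budding yeast. Cells grown overnight at 30C in -URA glucose medium, washed, resuspended and diluted 1:100 in 2% galactose assay medium, pH 6.0. Same strain lacking NS1 served as positive control.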
LmPK inhibitor = blocks Leishmania mexicana pyruvate kinase activity | Potency, µM (top dose mostly 57.5 µM), actives largely listed as inhibitors | Q27686 | 290,000 tested, 0.37% active | purified LmPK, Kinase-Glo ATP luminescence, 1 h | AID 1721
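In 50 mM imidazole pH 7.2 with 7 mM MgCl2, LmPK (0.1 nM) turned over PEP (0.5 mM) and ADP (0.1 mM) for 1 h at room temperature. Luciferase read-out of ATP.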
RE007 growth inh = less growth of the S. pombe RE007 Vpr strain | S. pombe RE007 Vpr strain, BacTiter-Glo ATP luminescence, 24 h | Potency, µM (highest dose often 92.2 µM), hits mostly inhibitors | 360,000 tested, 0.21% active | AID 651644; active = well fitted falling curve with a large enough effect; inconclusive = small, poorly fitted or top-dose-only effect; inactive = no such curve, though single readings can be large or run the other way; also: nearly all actives have a fitted effect of over 50% in size
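Fission yeast RE007 carrying one integrated HIV-1 vpr copy, seeded at OD 0.01 in PMG+AL medium with 23 nL pinned compound. Grown 24 h at 30 degrees; viability read by BacTiter-Glo luminescence after 5 min.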
Sm TGR inh = S. mansoni TGR enzyme inhibition | Q962Y6 | purified TGR, DTNB reduction, TNB absorbance 405 nm | Potency, µM (highest dose often 114 µM), most hits filed as inhibitors | 360,000 tested, 3% active | AID 485364; also: nearly all actives have a fitted effect of over 60% in size
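First, TGR (20 nM dispensed) and NADPH were mixed with compound. Second, a 15 min room-temperature incubation followed. Third, further NADPH and then DTNB were added to start the reaction. Finally, TNB absorbance was monitored kinetically.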
Large screens that a line does not name were inactive. Unless noted, calls follow the shape of the dose curve; as a rule, active = well fitted curve in the direction sought with a large enough effect; inconclusive = small, poorly fitted or top-dose-only effect, or another doubt; inactive = no such curve, though single readings can be large; an effect the other way counts as inactive or inconclusive.

Cc1ccc(-n2c(N)c(C(=O)N3CCCCC3)sc2=S)cc1	none
O=C(c1nnsc1S(=O)(=O)c1ccc(Cl)cc1)N1CCOCC1	Sm TGR inh 11µM (no result: NS1 inh)
CC1(C)C=C2C(=NN(c3ccccc3)C(N)=C2C#N)CO1	FBPA Giardia inh 1.6µM
Cc1cccc2cc(C#N)c(NCCNC(=O)COc3ccccc3)nc12	FBPA Giardia inh 16µM
c1ccc(-c2nnc(-c3ccccc3)o2)cc1	LmPK inhibitor inconclusive, RE007 growth inh inconclusive
Cc1cccc(NC(=O)C(=O)NCC(c2ccc3c(c2)OCO3)N2CCOCC2)c1C (stereo not drawn)	none (no result: FBPA Giardia inh, NS1 inh, LmPK inhibitor, RE007 growth inh)
O=C(c1ccccc1)N1c2nc(-c3ccco3)nn2C2(CCCCC2)[C@@H]2CCCC[C@@H]21	Sm TGR inh inconclusive (no result: FBPA Giardia inh, NS1 inh, LmPK inhibitor, RE007 growth inh)
Clc1ccc(CSc2nnc(-c3cccnc3)n2Cc2ccco2)c(Cl)c1	Sm TGR inh 14µM
Cc1ccc(NC2=CC(=O)C(=O)c3ccccc32)c(C)c1	none (no result: FBPA Giardia inh, NS1 inh, LmPK inhibitor)
O=c1oc2ccc(F)cc2cc1-c1nc(-c2cccs2)no1	none (no result: FBPA Giardia inh, NS1 inh, LmPK inhibitor, RE007 growth inh)
C=CCn1c(-c2ccc(OC)cc2)nc2nc3ccccc3nc21	none
O=C(c1cc(-c2ccc(Cl)cc2)on1)N1CCOCC1	none
C[C@H](Oc1ccc(Oc2cnc3ccc(Cl)cc3n2)cc1)C(=O)O	none (no result: Tb PYK inh, FBPA Giardia inh, LmPK inhibitor, RE007 growth inh, Sm TGR inh)
Oc1c(Cl)cccc1C=Nc1cc(C(F)(F)F)ccc1N1CCCC1	none
CC(=O)NS(=O)(=O)c1ccc(NC(=S)NC(=O)c2ccco2)cc1	none
Cc1cccnc1NC(=O)CNC(=O)c1cccs1	none (no result: FBPA Giardia inh, NS1 inh, LmPK inhibitor)
CC(C)NC(=O)c1ccc(Cn2c(SCC(N)=O)nc3ccccc3c2=O)cc1	none (no result: FBPA Giardia inh, NS1 inh, LmPK inhibitor, RE007 growth inh)
CO/C=C\C=C/c1nnn(-c2ccc(Cl)cc2)n1	RE007 growth inh inconclusive, Sm TGR inh 8.9µM
COc1ccc(CN(CCC(c2ccccc2)c2ccco2)C(=O)c2ccco2)cc1 (stereo not drawn)	Sm TGR inh 35µM
Cc1ccc(S(=O)(=O)c2nc(Cc3ccccc3)oc2N2CCOCC2)cc1	Sm TGR inh 0.794µM (no result: FBPA Giardia inh, NS1 inh, LmPK inhibitor)
CC(=O)OCCCNc1cc(SCc2ccco2)c2nonc2c1[N+](=O)[O-]	Sm TGR inh 7.08µM
C=CCNC(=S)NC(=O)c1ccc(C)c(Br)c1	FBPA Giardia inh inconclusive, RE007 growth inh inconclusive, Sm TGR inh 32µM
O=C1C=CC(=O)c2c(O)c(N3CCN(CCO)CC3)c(Cl)c(O)c21	Tb PYK inh inconclusive, RE007 growth inh 63µM (no result: FBPA Giardia inh, NS1 inh, LmPK inhibitor, Sm TGR inh)
COc1cccc(-c2nn3c(-c4ccco4)nnc3s2)c1	Sm TGR inh 44.7µM (no result: Tb PYK inh)
O=c1c2ccccc2sc2nc(C3CCCCC3)n(Cc3ccco3)c(=O)c12	Sm TGR inh 10µM
Brc1ccc(-c2nn3c(-c4ccco4)nnc3s2)o1	Sm TGR inh 8.91µM
Cc1ccc(C(=O)N2c3nc(-c4ccco4)nn3C3(CCCCC3)[C@@H]3CCCC[C@@H]32)cc1	Sm TGR inh 11.2µM (no result: FBPA Giardia inh, NS1 inh, LmPK inhibitor, RE007 growth inh)
COc1ccc(-c2nc(S(=O)(=O)c3ccccc3)c(N3CCOCC3)o2)cc1	Sm TGR inh 39.8µM
